A selection: hits, their analogues and other compounds. The true share with any hit is near 19%.
DT40 TDP1 no CPT – qHTS for Inhibitors of human tyrosyl-DNA phosphodiesterase 1 (TDP1): qHTS in cells in absence of CPT. DT40 Tdp1-/- hTDP1 cells, no CPT, ATP luminescence, 48 h. Potency, µM (highest dose often 46.2 µM), for inactives: top-dose activity change, negative = growth inhibition, actives largely listed as inhibitors. 420,000 tested, 15% active; further: nearly all actives have a fitted effect of over 55% in size
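Stably hTDP1-transfected Tdp1-null chicken DT40 cells were treated with library compounds minus camptothecin and grown for at least 48 hr at 37 °C, after which cellular ATP was quantified by luminescence.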
TDP1 block – blocks human tyrosyl-DNA phosphodiesterase 1; recombinant TDP1, AlphaScreen DNA substrate cleavage; 350,000 tested, 0.28% active; Q9NUW8; Potency, µM (doses to about 130 µM), inactives show top-dose activity change, negative = inhibition, usual class: inhibitors; further: nearly all actives have a fitted effect of over 40% in size
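Signal: AlphaScreen proximity between streptavidin donor and anti-FITC acceptor beads on intact substrate. Reaction: Tdp1 1 nM, substrate 15 nM final, 5 min RT after 15 min compound preincubation.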
Gal4-VP16 FLuc – counter-screen for ROR gamma inhibitors: Gal4-VP16 reporter; Potency, µM (highest dose often 53.6 µM), for the others: at the highest dose activity, negative = inhibition, hits mostly inhibitors; 310,000 tested, 3.5% active; Drosophila S2 Gal4-VP16 UAS-luciferase, luminescence, 20 h;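 further: Gal4-VP16 expression switched on by copper sulfate through the metallothionein promoter; nearly all actives have a fitted effect of over 50% in size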
RORgamma inh – blocks mouse ROR gamma transcriptional activity. Drosophila S2 Gal4-RORgamma UAS-luciferase reporter, 20 h. 310,000 tested, 5.4% active. Potency, µM (top dose mostly 53.6 µM), for inactives: top-dose activity change, negative = inhibition, hits mostly inhibitors. P51450; further: nearly all actives have a fitted effect of over 60% in size
Target sequence (P51450 whole entry, looked up, the tested form may be a part): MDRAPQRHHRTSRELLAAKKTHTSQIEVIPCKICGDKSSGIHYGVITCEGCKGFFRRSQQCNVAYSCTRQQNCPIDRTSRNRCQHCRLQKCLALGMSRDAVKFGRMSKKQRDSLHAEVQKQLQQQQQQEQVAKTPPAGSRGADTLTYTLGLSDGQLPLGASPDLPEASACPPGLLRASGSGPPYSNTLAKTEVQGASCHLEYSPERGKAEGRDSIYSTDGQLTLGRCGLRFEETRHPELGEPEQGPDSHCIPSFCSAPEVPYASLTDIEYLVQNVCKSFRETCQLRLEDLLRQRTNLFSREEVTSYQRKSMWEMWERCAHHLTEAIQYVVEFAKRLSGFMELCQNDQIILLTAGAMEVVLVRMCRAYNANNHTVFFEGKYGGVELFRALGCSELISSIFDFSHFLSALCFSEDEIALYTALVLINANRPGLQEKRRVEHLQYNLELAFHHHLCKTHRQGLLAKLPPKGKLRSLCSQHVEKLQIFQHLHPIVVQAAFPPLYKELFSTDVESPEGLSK
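Drosophila S2 cells stably expressing Gal4-DBD/mouse RORγ fusion under metallothionein promoter plus UAS-luciferase; compound 1 h, then 700 uM CuSO4 induction for 20 h at ambient temperature; inhibition read as reduced luminescence.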
TDP1 cell CPT – DT40-hTDP1 cell growth loss with CPT; chicken DT40 Tdp1-/-;hTDP1 cells + 20 nM CPT, ATP luminescence, 48 h; Potency, µM (top dose mostly 46.2 µM), for the others: at the top dose activity change, negative = growth inhibition, hits mostly inhibitors; 420,000 tested, 12% active; further: nearly all actives have a fitted effect of over 55% in size
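Chicken DT40 Tdp1-/- cells complemented with human TDP1, 400 cells/well, exposed to compounds plus 20 nM camptothecin for at least 48 h at 37 C; viability read as ATP content by CellTiter-Glo luminescence.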
The depositor's hits bear a star; ? = inconclusive; · = no result shown; [ ] = dose if it differs, or a comment. The call rests on the fitted dose curve; in most records, active means well fitted curve in the direction sought with a large enough effect; inconclusive means small, poorly fitted or top-dose-only effect, or another doubt; inactive means no such curve, though single readings can be large; an effect the other way counts as inactive or inconclusive. On the % scale 0 is the no-effect control and ±100 the full control effect; potency means the concentration at half of the fitted maximal effect.

SMILES | DT40 TDP1 no CPT | TDP1 block | Gal4-VP16 FLuc | RORgamma inh | TDP1 cell CPT
CC12CC(c3ccccc3O1)C(/C(N)=N/NC(=O)c1ccc(F)cc1)C(=O)N2 (stereo not given) | -8% | 4% | ? | 4.5µM* | 9%
CCOC(=O)N1CCN(Cc2nc3cc(NC(=O)CC(C)C)ccc3n2C(C)C)CC1 | 0.73µM* | 5% | · | · | 0.82µM*
COc1ccc(C(=O)CC2(O)C(=O)Nc3c(C)cccc32)c(OC)c1OC (stereo not given) | -13% | -7% | · | · | 1%
CN(C)C=Nc1c(I)cc(I)c(CCC(=O)O)c1I | 3% | · | -6% | 17% | -4%
Cc1ccccc1OCCn1c(C)nc2ccccc21 | ? | · | 7.9µM* | 1%[1.91 µM] | ?
c1ccc(CN(Cc2ccccc2)c2c3c(nc4ncnn24)CCC3)cc1 | ? | · | -2% | 0% | ?
CCC1CCCCN1S(=O)(=O)c1ccc(S(=O)(=O)N(Cc2ccccn2)CC2CCCO2)cc1 (stereo not given) | 23µM* | 2% | -6% | 3%[10 µM] | 23µM*
CC1(C)C(=O)C(c2ccccc2)=C2CN3C(=O)N(CCc4ccccc4)C(=O)C3(Cc3ccccc3)C=C21 (stereo not given) | · | 9% | 9% | -3% | ·
O=C(Nc1ccc(Cl)cc1C(=O)NCCN1CCOCC1)c1ccc(Cl)cc1Cl | -22% | 1% | 0% | -29% | -1%
CCN(CC)CCCNc1nc2cc(OC)c(OC)cc2c2nc(-c3cccnc3)nn12 | 13µM* | 5% | ? | -35% | 15µM*
CC(=O)N1CCCc2cc(S(=O)(=O)NCc3ccc(N(C)C)cc3)ccc21 | 21µM* | 2% | · | · | ?
CCN1CCN(c2ccc(S(=O)(=O)N3CCCCC3)cc2NC(=O)c2ccc([N+](=O)[O-])o2)CC1 | 7.3µM* | · | · | · | 8.2µM*
COc1ccc(Cl)cc1NS(=O)(=O)c1cc(Br)cc2c1N(C(=O)C1CC1)CC2 | ? | 12% | · | · | ?
Cc1ccc(NC(=O)C2C3CCCC2C3c2ccccc2)cc1C (stereo not given) | -15% | 4% | 0% | -4% | -7%
CC(C)C[C@H](NC(=O)c1nc[nH]c1C(=O)N[C@@H](CCCCNC(=O)OC(C)(C)C)C(=O)OC(C)(C)C)C(=O)OC(C)(C)C | 21µM* | 9% | 11µM* | 5µM* | 21µM*
O=c1ccc2ccc(O[C@@H]3O[C@H](CO)[C@@H](O)[C@H](O)[C@H]3O)c(O)c2o1 | 11% | 1% | 2% | 21% | -5%
CC1(C)C(C=C(Cl)Cl)C1C(=O)OCc1cccc(Oc2ccccc2)c1 (stereo not given) | -22% | · | 6% | -5% | -13%
CCN(c1cccc(C(F)(F)F)c1)S(=O)(=O)c1ccc2c(c1)CCN2C(=O)C1CC1 | 16µM* | 0% | 0%[0.365 µM] | -36% | 16µM*
COc1cccc(C2C(C(C)=O)=C(O)C(=O)N2CCc2c[nH]c3ccccc23)c1 (stereo not given) | -24% | 5% | 1% | 112µM* | -4%
O=C(Nc1ccc(F)cc1Cl)c1cnc(N2CCOCC2)c2ccccc12 | ? | 1% | · | · | ?
Cc1ccc(OCCNS(=O)(=O)c2ccc(N3CCCC3=O)cc2)cc1 | 5.8µM* | -2% | 13µM* | ? | 6.5µM*
Cc1[nH]nc2c1C(c1ccc(-c3ccccc3C#N)o1)C(C#N)=C(N)O2 (stereo not given) | 21µM* | 2% | ? | 8.9µM* | 29µM*
COc1ccc(CN(C)C(=O)c2ccc(OCC(=O)N3CCOCC3)c(OC)c2)cc1 | -6% | 0% | · | · | -18%
Cc1cc(C)cc(-n2c(C)cc(/C=N/NC(=O)CSc3ncccn3)c2C)c1 | ? | 8% | -14% | ? | 26µM*
O=C(C=Cc1ccccc1O)c1ccccc1O | 15µM* | · | · | · | ?
SMILES | DT40 TDP1 no CPT | TDP1 block | Gal4-VP16 FLuc | RORgamma inh | TDP1 cell CPT
CCN1CCN(Cc2ccc(NC(=O)c3cc(NC(=O)c4cncc(-c5cccs5)c4)cc(OC)c3)cc2C(F)(F)F)CC1 | 7.3µM* | · | ? | ? | 16µM*
COc1ccc(NC(=O)C2(C)CCCN(C(C)C)C2)cc1OC (stereo not given) | -2% | · | · | · | -3%
Clc1ccc(-c2nnc(Sc3nc4ccccc4o3)c3ccccc23)cc1 | 16µM* | 9% | ? | 6.3µM* | ?
Oc1ccccc1/C=N/NC(=S)NCCc1ccccc1 | ? | · | 22µM* | 7.1µM* | ?
COc1ccc(-n2c(SCC(=O)N3CCCC3)nc3ccccc3c2=O)cc1 | · | -5% | -1% | 0% | ·
O=C1CC2(CCN(C(=O)c3ccc(Br)cc3)CC2)Oc2ccccc21 | 18µM* | 1% | · | · | ?
COc1ccc(N(C(C)C(=O)Nc2ccc(S(=O)(=O)N3CCCCC3)cc2)S(C)(=O)=O)cc1 (stereo not given) | 29µM* | · | 9% | 45% | ?
CC(C)OP(=O)(OC(C)C)C1(O)C(=O)Nc2ccccc21 (stereo not given) | -8% | 1% | -9% | -1% | -12%
O=C(CCCc1ccccn1)c1cccc2ccccc12 | -30% | · | · | · | -20%
CCCCC(=O)Nc1nnn(CCC)n1 | -4% | 5% | 6% | 15% | -1%
C#CCN(C[C@@H]1[C@@H](OC(=O)NCc2ccc(OC)c(OC)c2)[C@@H](OC(=O)NCc2ccc(OC)c(OC)c2)Cn2c(=O)n(CCCCCC)c(=O)n21)S(=O)(=O)c1ccc(C)cc1 | -28% | · | · | · | 6%
CC(C)S(=O)(=O)N1CCN(c2nc(-c3cccs3)nc3ccccc23)CC1 | 18µM* | 0% | · | · | 11µM*
O=C(COc1ccccc1)NCCSc1ccccc1 | -26% | 3% | 7% | 32% | -3%
Cc1cc(-c2ccnc(-n3ncc(C(=O)NCc4cccnc4)c3C3CC3)n2)c(C)s1 | ? | · | · | · | -12%[9.04 µM]
C/C(=N\NC(=O)c1cc(C)nc2ccc(C)cc12)c1ccncc1 | -26% | 4%[56.1 µM] | -10% | 4% | ?
CCOc1ccc(Oc2ccccc2NC(=O)CCc2nc3ccccc3c(=O)[nH]2)cc1 | 21µM* | · | · | · | 23µM*
